An excerpt weighted towards active compounds, which were near 6.7% of everything screened.
PINK1 expr mod: A Quantitative High throughput Screen to Identify Chemical Modulators of PINK1 Expression; Potency, µM (doses to about 76.6 µM), without a hit: at the top dose activation (PINK1 increase), most hits filed as activators; PINK1 immunofluorescence, high-content cytometry, 24 h; actives 0.2% (n = 410,000); active = well fitted activation curve with a large enough effect; inconclusive = small, poorly fitted or top-dose-only effect; cell line not stated here; also: % of control where 0% means no effect; nearly all actives have a fitted effect of over 65% in size
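Readout is PINK1 immunofluorescence, quantified alongside mitochondrial, cell and nuclear markers by laser-scanning microplate cytometry. Cells from a stable line were exposed to compound titrations (5 concentrations) for 24 hours, with CCCP controls.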
KB-3-1 cytotox: qHTS assay for MDR1-selective chemotherapeutics: Primary screen using the parental adenocarcinoma cell KB-3-1 | KB-3-1 viability, CellTiter-Glo ATP luminescence, 72 h | Potency, µM (titrated, usually from 46.1 µM), most hits filed as cytotoxic | actives 1.4% (n = 400,000) | AID 1347075, 2019; also: % is scaled to controls: 0 for no effect and ±100 for the full control effect; nearly all actives have a fitted effect of over 60% in size
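KB-3-1 cells, DMEM (no phenol red) + 10% FBS; compound by pin transfer, 72 h, 37 °C. Readout: CellTiter-Glo luminescence after 10 min. Data normalized, curve-fitted.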
KB-V1 MDR tox: qHTS assay for MDR1-selective chemotherapeutics: Primary screen using the drug-selected MDR subline cells KB-V1 | Potency, µM (top dose mostly 46.1 µM), usual class: cytotoxic | actives 3.4% (n = 400,000) | KB-V1 MDR cells viability, CellTiter-Glo, 72 h; also: % is scaled to controls: 0 for no effect and ±100 for the full control effect; nearly all actives have a fitted effect of over 60% in size
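Cytotoxicity via CellTiter-Glo luminescence after 72 h compound exposure at 37 degrees C. Cells: drug-selected KB-V1 line, DMEM phenol-red free plus 10% FBS. Compounds tested at multiple concentrations; normalized data fitted to concentration-effect curves.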
MCF10A rerep: A quantitative high throughput screen for small molecules that induce DNA re-replication in MCF 10a normal breast cells. MCF 10A DNA re-replication, Hoechst nuclear intensity, 48 h. Potency, µM (highest dose often 46.1 µM), for the others: at the top dose activity, positive = re-replication, hits mostly activators. actives 2.9% (n = 350,000); also: % of control where 0% means no effect; nearly all actives have a fitted effect of over 50% in size
SW480 rerep: A quantitative high throughput screen for small molecules that induce DNA re-replication in SW480 colon adenocarcinoma cells; SW480 DNA re-replication, Hoechst DNA content imaging, 48 h; actives 1.8% (n = 340,000); Potency, µM (top dose mostly 46.1 µM), for inactives: at the highest dose re-replication activation, actives largely listed as activators; AID 624297, 2012; also: % of control where 0% means no effect; nearly all actives have a fitted effect of over 55% in size
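Hoechst fluorescence of nuclei (405 nm excitation, 500-530 nm emission) measured by plate-scanning imager after 48 hr compound exposure at 37 C; re-replication scored as increased number of nuclei with elevated intensity.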
The depositor's hits bear a star; i = inactive; ? = inconclusive; / = not tested or not shown; [ ] = remark or other dose. Unless noted, calls follow the shape of the dose curve; as a rule, active = well fitted curve in the direction sought with a large enough effect; inconclusive = small, poorly fitted or top-dose-only effect, or another doubt; inactive = no such curve, though single readings can be large; an effect the other way counts as inactive or inconclusive. Potency is read from the fitted curve at half-maximal effect.

SMILES	PINK1 expr mod	KB-3-1 cytotox	KB-V1 MDR tox	MCF10A rerep	SW480 rerep
COc1ccc(NC2=Nc3ccccc3N3C2=Nc2c(c(C)nn2-c2ccc(C)cc2)C3c2cccnc2)cc1 (configuration not stated)	6%	i	?	4.6µM*	2.9µM*
CC(=O)C1=C(C)OC(N)=C(C#N)C1c1cc2cccc(C)c2nc1Cl (configuration not stated)	6%[38.3 µM]	i	i	2%	-6%
COc1ccc(C)cc1S(=O)(=O)N(C)CC(=O)NC1CC1	7%[38.3 µM]	i	i	-2%	0%
Cc1nc2nc(C(F)(F)F)[nH]c2nc1C	0%	i	i	/	/
CC(C)CC[n+]1ccn(-c2nc3ccccc3nc2[N-]S(=O)(=O)c2ccc(Cl)cc2)c1	3%	i	i	23µM*	?
CCOc1cc(C(=O)Nc2ccc(-c3nc4ccccc4s3)cc2Cl)cc(OCC)c1OCC	-1%	i	i	/	/
CC(=O)c1ccc(N2CCN(CC(=O)Nc3ccccc3C(=O)NC3CC3)CC2)c(F)c1	0%	i	i	18µM*	-7%
Cc1cccc2c(=O)n3c(cc12)-c1[nH]c2ccccc2c1CC3	?	i	i	21µM*	?
CCOP(=O)(OCC)C(NC(C)=O)C(=O)c1ccccc1 (configuration not stated)	0%	i	?	32%	0%
Cc1cc(C(=O)O/N=C(\N)c2ccc(C(C)(C)C)cc2)no1	2%	i	i	4%	-9%
CCc1cccc2c1NC(=O)C21N2CCCC2C(C(=O)c2ccc3ccccc3c2)C12C(=O)Nc1ccccc12 (configuration not stated)	5%	16µM*	?	15%	?
Fc1ccccc1-c1cc2ncccc2cn1	2%	i	i	-8%	-4%
COc1ccc(C(=O)CCN2CCN(c3ccccc3F)CC2)cc1	-1%	i	i	5.8µM*	?
Cc1ccccc1NC(=O)C(=Cc1ccc(C(=O)O)cc1)C(=O)Nc1ccccc1C	-2%	?	?	13µM*	?
Cc1c(Cl)cccc1N=C1NC(=O)CS1	2%	i	i	/	/
O=C(COc1coc(CN2CCN(c3ccccc3F)CC2)cc1=O)NC1CCCC1	-1%	i	i	1%	-4%
CCOC(=O)/C(C#N)=N/Nc1ccc(S(=O)(=O)N2CCc3ccccc32)cc1	16µM*	?	i	?	3%
CCc1ccc(-c2cc3c(=O)n(CC(=O)N4CCCC4)nc(C)n3n2)cc1	1%	i	i	?	1%
O=C(Nc1cccc(NC(=O)c2ccc(-c3cccc(Br)c3)o2)c1)c1ccco1	/	i	23µM*	21%	?
Cc1cc(C)n(S(=O)(=O)/C=C/c2ccccc2)n1	16%[38.3 µM]	?	?	16µM*	?
COc1ccc(-c2cn3cc(C)ccc3n2)cc1Br	3%	i	i	22%	-4%
O=C(Nc1ccc2c(c1)OCO2)c1ccc(NC2CC2)c([N+](=O)[O-])c1	1%	?	15µM*	?	?
CCN(C1CCCCC1)S(=O)(=O)c1ccc(S(=O)(=O)NCc2ccncc2)cc1	0%[38.3 µM]	i	7.3µM*	-1%	0%
COc1cccc(-c2ccc3ncnc(NCc4ccccc4)c3c2)c1	3%	/	/	/	/
O=S(=O)(c1ccccc1)N1CCC(O)(CSc2ccc(Cl)cc2)CC1	0%	?	23µM*	?	4%
SMILES	PINK1 expr mod	KB-3-1 cytotox	KB-V1 MDR tox	MCF10A rerep	SW480 rerep
O=S(=O)(Nc1cc(Sc2cccc3cccnc23)c(O)c2ccccc12)c1ccccc1	/	/	/	23µM*	8.2µM*
c1ccc(-c2nnc(-c3ccccc3)nn2)cc1	3%	i	i	5%	-1%
COc1ccccc1C(c1nnnn1C(C)(C)C)N1CCCc2ccccc21 (configuration not stated)	1%	?	23µM*	-10%	?
Cc1ccc(NC(=O)c2oc3ccccc3c2NC(=O)C2CCCCC2)cc1	8%	i	i	/	/
COc1ccccc1N1CCN(C(=O)CN(Cc2ccccc2)S(C)(=O)=O)CC1	1%[38.3 µM]	i	10µM*	7%	2%
COC(=O)C1=CN(Cc2ccc(OC)c(OC)c2)C=C(C(=O)OC)C1c1cccc(F)c1	-4%	i	i	?	?
O=C(Cc1ccccc1)N1CCCC(c2nc(-c3cccs3)no2)C1 (configuration not stated)	13%[38.3 µM]	i	i	1%	-2%
CCOc1ccc(NC(=O)CC2C(=O)N(c3cccc(C)c3)C(=O)N2CCC2=CCCCC2)cc1 (configuration not stated)	1%	i	?	/	/
CCOc1ccc(S(=O)(=O)N2CCc3cc(OC)c(OC)cc3C2)cc1	1%	i	2.3µM*	-46%	-689%
O=C(Nc1nc2ccccc2s1)C1CCN(S(=O)(=O)c2cc([N+](=O)[O-])ccc2Cl)CC1	0%	2.3µM*	13µM*	3%	?
O=C(COc1ccccc1)NCC(=O)N1CCCCCC1	-2%	i	i	21%	0%
Cc1ccc(CN2CCC(CNc3ncnc4onc(-c5ccc(Cl)cc5)c34)CC2)cc1	-4%	i	i	/	/
COc1ccc(-c2sc3ccc(OC)cc3c2C#CCCO)cc1	4%	i	i	?	6%
CC(C(=O)Nc1ccccc1-c1ccccc1)N1CCN(S(=O)(=O)c2ccccc2)CC1 (configuration not stated)	0%	i	2.9µM*	?	11%
CCSc1nnc(NC(=O)c2cc(C)nc3ccccc23)s1	0%	i	i	2%	-7%
